{"source": "the supplement of paper PMC6658780", "note": "Structures can show the parent of a compound that is named as a salt. ± gives the standard deviation of the averaged measurements.", "data": [{"test_system": "Escherichia coli ATCC BAA-2469", "assay": "percent growth inhibition of drug + antibiotic vs DMSO control; higher = more growth inhibition", "details": "antibiotic (0.125x MIC): ciprofloxacin; 7 µM", "procedure": "(§1)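 Prestwick drugs tested at 20 uM and 7 uM with an antibiotic at 0.125x MIC (16 mg/L when MIC >128 mg/L) against E. coli ATCC BAA-2469 (NDM-1) in CAMHB, 384-well plates, duplicate runs. Percent growth inhibition was computed from OD600 (24 h minus 0 h) relative to DMSO wells. Drug + DMSO-only wells are also given. […]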", "units": {"percent growth inhibition": "%"}, "values": [{"smiles": "O=C([O-])c1ccccc1-c1c2cc(Br)c(=O)cc-2oc2[c]([Hg+])c([O-])c(Br)cc12.[Na+].[Na+].[OH-]", "note": "[Merbromin]", "percent growth inhibition": "0.00817 ± 2.1"}, {"smiles": "NCC1(CC(=O)O)CCCCC1", "note": "[Gabapentin]", "percent growth inhibition": "4.43 ± 4.2"}]}, {"test_system": "Escherichia coli ATCC BAA-2469", "assay": "percent growth inhibition of drug + antibiotic vs DMSO control; higher = more growth inhibition", "details": "antibiotic (0.125x MIC): ciprofloxacin; 20 µM", "procedure": "as §1", "units": {"percent growth inhibition": "%"}, "values": [{"smiles": "NCC1(CC(=O)O)CCCCC1", "note": "[Gabapentin]", "percent growth inhibition": "9.67 ± 14"}]}, {"test_system": "Escherichia coli ATCC BAA-2469", "assay": "percent growth inhibition of drug + antibiotic vs DMSO control; higher = more growth inhibition", "details": "antibiotic (0.125x MIC): gentamicin; 7 µM", "procedure": "as §1", "units": {"percent growth inhibition": "%"}, "values": [{"smiles": "O=C(CCCN1CCC2(CC1)C(=O)NCN2c1ccccc1)c1ccc(F)cc1", "note": "[Spiperone]", "percent growth inhibition": "7.21 ± 1"}, {"smiles": "C[C@]12CC[C@H](O)C[C@@H]1CC[C@@H]1[C@@H]2CC[C@]2(C)C(=O)CC[C@@H]12", "note": "[Epiandrosterone]", "percent growth inhibition": "0.433 ± 1.2"}]}, {"test_system": "Escherichia coli ATCC BAA-2469", "assay": "percent growth inhibition of drug + antibiotic vs DMSO control; higher = more growth inhibition", "details": "antibiotic (0.125x MIC): meropenem; 7 µM", "procedure": "as §1", "units": {"percent growth inhibition": "%"}, "values": [{"smiles": "O=C([O-])c1ccccc1-c1c2cc(Br)c(=O)cc-2oc2[c]([Hg+])c([O-])c(Br)cc12.[Na+].[Na+].[OH-]", "note": "[Merbromin]", "percent growth inhibition": "0.439 ± 4"}, {"smiles": "NCC1(CC(=O)O)CCCCC1", "note": "[Gabapentin]", "percent growth inhibition": "-2.95 ± 1.7"}]}, {"test_system": "Escherichia coli ATCC BAA-2469", "assay": "percent growth inhibition of drug + antibiotic vs DMSO control; higher = more growth inhibition", "details": "antibiotic (0.125x MIC): meropenem; 20 µM", "procedure": "as §1", "units": {"percent growth inhibition": "%"}, "values": [{"smiles": "CN1[C@@H]2CC[C@H]1C[C@@H](OC(=O)C(CO)c1ccccc1)C2", "note": "(some centres undefined) [Atropine sulfate monohydrate]", "percent growth inhibition": "0.268 ± 1.2"}, {"smiles": "Oc1cc(Cl)ccc1Oc1ccc(Cl)cc1Cl", "note": "[Triclosan]", "percent growth inhibition": "97 ± 4.5"}]}]}
